The source of these data is ChEMBL document CHEMBL1157539, “Thousands of chemical starting points for antimalarial lead identification” (Nature, 2010).

Structures are written as SMILES.

Format in all cases: functional
For test [1], the system named is Plasmodium falciparum. Description: GSK_TCMDC: Inhibition of Plasmodium falciparum 3D7 in whole red blood cells, using parasite LDH activity as an index of growth. Test compounds present at 2uM.
Test [2] deals with Plasmodium falciparum. Kind of test: GSK_TCMDC: Inhibition of Plasmodium falciparum Dd2 in whole red blood cells, using parasite LDH activity as an index of growth. Test compounds present at 2uM.
The next test deals with HepG2. Description: GSK_TCMDC: Percent inhibition of human HepG2 cell line. Test compounds present at 10uM.

`Cc1ccc(C2(CN3CCC(NC(=O)c4cc[nH]n4)CC3)CCCCC2)cc1`: the Inhibition in the test with Plasmodium falciparum [1] is on record as 97%; in the test with Plasmodium falciparum [2], 96%; with HepG2 it was 0%.
`COc1ccc2ncc(F)c([C@H](O)CN3CCC(NCc4cc5c(cn4)OCCO5)CC3)c2c1.Cl`: the Inhibition in the test on Plasmodium falciparum [1] is recorded as 100%; in the test with Plasmodium falciparum [2] it was 97%; in the test on HepG2 it was 5%.
In the case of `CC(C)(C)CCN1CCC(NC(=O)c2ccc(-c3cccc(C(F)(F)F)c3)s2)CC1.O=C(O)C(F)(F)F`, the results for the Inhibition in the test with Plasmodium falciparum [1], in the test with Plasmodium falciparum [2] and with HepG2 were 93%, 88% and 95%, respectively.
In the same order, the values of `CN1CCN(CC(=O)Nc2cccc(-c3ccc(-c4nc5cc(C(F)(F)F)ccc5[nH]4)s3)c2)CC1` are 100%, 95% and 36%.
In the same order, the values of `COc1ccc2nccc([C@@H](O)CN3CCC(NC(=O)COc4nc(SCc5ccc(F)cc5)nc5c4CCC5)CC3)c2c1` are 96%, 78% and 29%.
Regarding `Cl.OCC(CO)(CO)NCc1ccc2c3c(cccc13)-c1ccccc1-2`, the results for the Inhibition in the test with Plasmodium falciparum [1], with Plasmodium falciparum [2] and in the test with HepG2 were 87%, 76% and 73%, respectively.
As to `OC1CCC(Nc2ccc3ncc(-c4ccc(Cl)cc4)n3n2)CC1` (stereo not given), the values for the Inhibition with Plasmodium falciparum [1], in the test with Plasmodium falciparum [2] and in the test on HepG2 were 97%, 98% and 57%, respectively.
In the same order, the values of `CC(Oc1ccc(Cl)cc1)C(=O)N(C)C1CCN(CCCCCNC(=O)/C=C/c2ccc(Cl)c(Cl)c2)CC1` (stereo not given) are 85%, 10% and 61%.
In the same order, the values of `COc1cc2nc(NCC3CCN(c4nc(N)c5cc(OC)c(OC)cc5n4)CC3)nc(N)c2cc1OC` are 92%, 73% and 12%.
As for `NS(=O)(=O)c1ccc(CNc2ccc3ncc(-c4ccc(Cl)cc4)n3n2)cc1`, the values for the Inhibition with Plasmodium falciparum [1], with Plasmodium falciparum [2] and in the test on HepG2 were 96%, 99% and 26%, respectively.
